# Measurements from PubChem BioAssay (Tox21).
# Results filed as inconclusive are left out. Active and inactive are the calls of the source. Calls come from the whole dose curve.
# Assay: qHTS assay to identify small molecule agonists of the sonic hedgehog signaling (Shh) pathway (AID 1259368);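 note: NIH/3T3-derived 3T3Gli1-Luc cells carrying a stable Gli1-driven firefly luciferase reporter; nearly all actives have a fitted effect of over 15% in size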
# Conditions: NIH/3T3 Gli1-Luc reporter, luciferase, 24 h, stronger effect = higher value; series mostly up to 92.4 µM; activity change: at the top concentration
# Outline: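 Following a 24 hr incubation with DMSO-dissolved compounds at 37 C, 5% CO2, Gli1-Luc NIH/3T3-derived cells received luciferase reagent for 30 min at room temperature prior to luminescence measurement.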
# % is set by controls: 0 for no effect and ±100 for the full control effect.
row,Structure (SMILES),activity change
1,CON(C)C(=O)Nc1ccc(Br)c(Cl)c1,2.4% (inactive)
2,CON(C)C(=O)Nc1ccc(Br)cc1,2.14% (inactive)
3,C#CC(C)(C)O,9.16% (inactive)
4,ClCCCCCCCl,0.958% (inactive)
5,CCOC(=O)COc1ccc(Cl)cc1Cl,0.954% (inactive)
6,C[C@@H](N)[C@@H](O)c1ccccc1,-0.221% [at 42.5 µM] (inactive)
7,CCC(=O)OC1(c2ccccc2)CCN(C)CC1,-0.0347% (inactive)
8,BrCCc1ccccc1,-1.78% (inactive)
9,CN1COCN(Cc2cnc(Cl)s2)/C1=N\[N+](=O)[O-],-0.661% (inactive)
10,CCCCS(=O)(=O)Cl,-0.416% (inactive)
11,O=C(O)CBr,-0.445% (inactive)
12,CCCC(C)(COC(N)=O)COC(N)=O,-10.7% (inactive)
13,C=CCN1CC[C@]23CCCC[C@H]2[C@H]1Cc1ccc(O)cc13,0.129% [at 42.5 µM] (inactive)
14,Cn1c(N)nc2c3cccnc3ccc21,-2.8% (inactive)
15,CCOC(=O)C(SP(=S)(OC)OC)c1ccccc1 (stereo not given),-0.004% (inactive)
16,O=c1[nH]c2ccccc2o1,-1.9% (inactive)
17,CC1=C2[C@H]3OC(=O)[C@@H](C)[C@@H]3CC[C@@]2(C)C=CC1=O,-0.0494% [at 42.5 µM] (inactive)
18,CC(C)C(C)(N)C#N (stereo not given),-0.0945% (inactive)
19,CCC(=O)c1ccc(Cl)cc1,-1.65% (inactive)
20,CCN1CCCC1CNC(=O)C(O)(c1ccccc1)c1ccccc1 (stereo not given),0% [at 42.5 µM] (inactive)
21,C=CC(=O)OCCN(C)C,0.407% (inactive)
22,N#CC(Br)(Br)C(N)=O,-7.54% (inactive)
23,O=[N+]([O-])c1cccc(CCl)c1,0.93% (inactive)
24,CC(C)c1ccc(O)cc1,0.391% (inactive)
25,C=C(Cl)CSC(=S)N(CC)CC,0.0432% (inactive)
26,[P]#[In],0.556% (inactive)
27,c1ccc2c(c1)CCNC2,1.98% (inactive)

# Assay: qHTS assay to identify small molecule antagonists of the sonic hedgehog signaling (Shh) pathway (AID 1259369); note: nearly all actives have a fitted effect of over 45% in size; note: potency is the fitted concentration of half-maximal effect
# Conditions: NIH/3T3 Gli1-Luc reporter, Shh antagonist, luminescence 24 h; series mostly up to 92.4 µM; activity change, negative = inhibition: at the top concentration
# Outline: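 Read-out is luminescence from a firefly luciferase gene controlled by the Gli1 response element, in 3T3Gli1-Luc cells pre-incubated 4hr then exposed to compounds and conditioned medium for 24hr.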
Structure (SMILES),"activity change, negative = inhibition",Potency
CCOC(=O)COc1ccc(Cl)cc1Cl,18.4% (inactive),–
C[C@@H](N)[C@@H](O)c1ccccc1,24.2% [at 42.5 µM] (inactive),–
CC(=NC#N)N(C)Cc1ccc(Cl)nc1,2.68% (inactive),–
BrCCc1ccccc1,14% (inactive),–
CN1COCN(Cc2cnc(Cl)s2)/C1=N\[N+](=O)[O-],-0.605% (inactive),–
CCCCS(=O)(=O)Cl,-4.17% (inactive),–
O=C(O)CBr,-8.41% (inactive),–
CCCC(C)(COC(N)=O)COC(N)=O,–,25.8 µM (active)
CC(Cl)(Cl)Cl,17.5% (inactive),–
C=CCN1CC[C@]23CCCC[C@H]2[C@H]1Cc1ccc(O)cc13,0.056% [at 42.5 µM] (inactive),–
CCOC(=O)C(SP(=S)(OC)OC)c1ccccc1 (stereo not given),9.43% (inactive),–
O=c1[nH]c2ccccc2o1,-0.515% (inactive),–
CC1=C2[C@H]3OC(=O)[C@@H](C)[C@@H]3CC[C@@]2(C)C=CC1=O,0.225% [at 42.5 µM] (inactive),–
O=C(O)C(F)(F)C(F)(F)C(F)(F)C(F)(F)C(F)(F)C(F)(F)F,10.5% (inactive),–
CC(C)C(C)(N)C#N (stereo not given),27.8% (inactive),–
CCN1CCCC1CNC(=O)C(O)(c1ccccc1)c1ccccc1 (stereo not given),3.44% [at 42.5 µM] (inactive),–
C=CC(=O)OCCN(C)C,-2.78% (inactive),–
N#CC(Br)(Br)C(N)=O,-24.1% (inactive),–
O=[N+]([O-])c1cccc(CCl)c1,-4.73% (inactive),–
CC(C)c1ccc(O)cc1,0.988% (inactive),–
CC(C)(C)C(=O)C(Cl)Cl,5.56% (inactive),–
CCOC(=O)N(C)N=O,1.01% (inactive),–
[P]#[In],2.68% (inactive),–
